Bioassay records (PubChem)
The entries come from a sample that favours hits as a whole.
Pf Dd2 inh: blocks in vitro growth of P. falciparum Dd2; 120,000 compounds, 4.3% hits; Potency, µM (titrated, usually from 28.9 µM), for the others: at the top dose activity, negative = inhibition, usual class: inhibitors; P. falciparum Dd2 growth, SYBR Green, 72 h; AID 1347417; active = well fitted inhibition curve with a large enough effect;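 note: plate controls were DMSO vehicle for no effect and reference drug for full effect; nearly all actives have a fitted effect of over 65% in size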
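Readout: SYBR Green fluorescence, 485 nm excitation, 535 nm emission, after ~16 h lysis at 37C. Before that, Dd2-infected red cells (2.5% hematocrit) grew 72 h with compound, 29 uM top final concentration.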
Active calls of the source: *; i = inactive; [ ] = remark or other dose. Potency is the fitted concentration of half-maximal effect.

SMILES	Pf Dd2 inh
COc1ccc(NC(=O)O[C@@H]2C=C[C@H](c3c(C)nn(-c4ccccc4C)c3C)C2)cc1	i
NC(=O)c1ccc(N2CCN(Cc3cnc(-c4ccco4)nc3)CC2)nc1	-3.4%
O=C(COc1ccccc1)NCC(=O)N1CCCCCCNC(=O)CC1c1ccccc1 (stereo unspecified)	-1.9%
Cc1cnc(C(=O)N2CCCn3nc(CCC(=O)NC(C)C)cc3C2)cn1	1.2%
Cc1cc(C(=O)N2CCC(n3c(=O)[nH]c4ccccc43)CC2)ccc1Cl	-5.0%
Cc1nccc(-c2ccccc2)c1C(=O)N1CCCC[C@H](N(C)C)C1	-6.0%
O=C(Nc1ccc(-c2nnc3n2CCCC3)cc1)Nc1ccccc1F	-17.1%
COc1ccc2[nH]c3c(c2c1)CCNC31CCN(C(=O)c2c(C)noc2C)CC1	i
O=C(Nc1ccc(F)c(Cl)c1)N(Cc1ccc2c(c1)OCO2)C1CCN(Cc2ccccc2)CC1	8.91µM*
CN1CCC(Oc2nccnc2N2CCc3ccccc3C2)C1 (stereo unspecified)	8.91µM*
COc1cccc(CC(=O)N2C[C@@H](Oc3ccccc3)C[C@H]2C(=O)N2CCOCC2)c1	-7.4%
Cn1cc(C2CCN(C(=O)c3sc(Cl)c(Cl)c3Cl)CC2)c2ccccc21	7.94µM*
COC(=O)c1ccc(OCC2c3cc(OC)c(OC)cc3CCN2C(=O)c2ccc(OC)cc2)cc1 (stereo unspecified)	7.08µM*
CN(C)S(=O)(=O)N1CCC(N2C(=O)C3(CCCCC3)C2c2ccccc2)CC1 (stereo unspecified)	-21.2%
Cc1sc2cc(C(=O)NC3CC3)[nH]c2c1CN1CCCCC1	-7.0%
CCOC(=O)c1ccc(OCC2c3cc(OC)c(OC)cc3CCN2C(=O)Cc2ccc(F)cc2)cc1 (stereo unspecified)	10µM*
CCOc1ccccc1CNC(=O)c1c(C)sc2ccn(CC(C)C)c(=O)c12	-0.5%
O=C1NC2(CCCN(C(=O)c3ccc(Cl)cc3)C2)Oc2ccccc21 (stereo unspecified)	14.6%
COc1ccc(-c2nc3scc(CCNC(=O)c4cccc(Br)c4)n3n2)cc1	1µM*
CC(=O)Nc1ccc(S(=O)(=O)N2CC[C@H](c3nc4ccccc4o3)C2)cc1	i
COc1ccc2nc3n(c2c1)[C@@H](CNCc1ccccc1)COC3	7.08µM*
COC(=O)CNC(=O)C1c2ccccc2C(=O)N(C2CCCC2)C12CCCCC2 (stereo unspecified)	-14.8%
O=C(C1CC(=O)N(c2n[nH]c3cccc(F)c23)C1)N1CCSCC1 (stereo unspecified)	-5.1%
COc1cccc(CNC(=O)c2ccc3c(c2)c(C)c(C)n3Cc2ccccc2)c1	0.7%
COc1ccc(-c2cc(N3CCC(NC(=O)c4ccccc4C)C3)n[nH]2)cc1 (stereo unspecified)	i
SMILES	Pf Dd2 inh
CCn1nc(C)cc1C(=O)NCc1cccnc1Oc1ccccc1C	-14.1%
Cc1ccoc1C(=O)N1CCCn2ccnc2C1c1cnn(C)c1 (stereo unspecified)	-16.6%
CCOCC(=O)N1CCC(C2CCN(S(C)(=O)=O)CC2)C1 (stereo unspecified)	14.0%
Cc1ccccc1-c1cc(-c2cn[nH]c2)c2cncn2c1	-25.7%[44.1 µM]
COc1ccc(/C=C/c2nc(C#N)c(N3CCCCCC3)o2)cc1OC	-15.0%
COc1ccc(CNC(=O)CCC(=O)N2CC3CCCN3c3ccccc32)c(OC)c1 (stereo unspecified)	-15.7%
CC1(c2ccccc2)CCCN(c2cncc(C(=O)N3CCOCC3)n2)C1 (stereo unspecified)	11.2µM*
Cc1cccc(C(=O)N2CCCN(Cc3ccncc3)C(c3ccccc3)CC(=O)NCC2)c1 (stereo unspecified)	2.24µM*
O=C(Cn1c2ncccc2c(=O)n1-c1ccccc1)Nc1ccc(Cl)cc1C(F)(F)F	7.6%
CN1CCN(C(=O)C2CCC(=O)N(Cc3cccc(C(F)(F)F)c3)C2)CC1=O (stereo unspecified)	-7.2%
COCCNC(=O)C1COC2(CCC(C)CC2)N1C(=O)c1ccccc1C (stereo unspecified)	-3.7%
c1ccc(Nc2cc3c(cn2)CN(Cc2ncc[nH]2)CCN3)cc1	6.8%[44.1 µM]
CN1CC2(CCN(C(=O)c3cccnc3N(C)C3CCCCC3)CC2)OC1=O	-9.8%
Cc1nn(CC(=O)NCc2ccccc2Cl)c(=O)c2nn(-c3ccccc3)c(C)c12	11.5%
CC(C)C(=O)N1CCN(c2nc3c(s2)CC(C(=O)Nc2ccc(Cl)cc2)CC3)CC1 (stereo unspecified)	i
COc1ccccc1CCNC(=O)c1ccc2c(c1)c(C)c(C)n2Cc1ccc(Cl)cc1	i
CC1CCC2(CC1)NC(=O)N(CC(=O)Nc1cc(F)cc(F)c1)C2=O (stereo unspecified)	i
Cc1ccc(-c2nc3c(c(SCc4ccc(Br)cc4)n2)Cc2c(CO)cnc(C)c2O3)cc1	-0.8%
COc1ccc(CN2C(=O)O[C@@H]3CN(Cc4nc[nH]c4C)C[C@@H]32)cc1OC	5.6%
Cc1nnc(CN(C)Cc2ccccc2OCC(O)CN2CCSCC2)o1 (stereo unspecified)	-21.9%
COc1cccc(-c2cc(-c3cn[nH]c3)c3cncn3c2)c1	i
CC1=C[C@@H](CNC(=O)c2ccccc2)[C@H](C(C)C)C[C@H]1Cc1nnc(-c2cncn2C)o1	-5.8%[44.1 µM]
CCCc1ccc2oc(C(=O)N(C)CCC3CCCCO3)c(C)c2c1 (stereo unspecified)	10µM*
N[C@H]1CN(C(=O)C2CCN(C(=O)c3ccccn3)CC2)C[C@@H]1C1CC1	-14.1%
Cc1cc(C)c(S(=O)(=O)NCCn2c(C)cnc2C2CCC2)cc1C	3.55µM*
SMILES	Pf Dd2 inh
Cc1ccccc1CNC(=O)c1nnn2c1COC(c1ccc(Cl)cc1)C2 (stereo unspecified)	i
NC(=O)c1cccnc1N1CCOC(CC(c2ccccc2)c2ccccc2)C1 (stereo unspecified)	7.94µM*
C#CCO[C@@H]1CCN(S(=O)(=O)c2cccs2)[C@H](C(=O)N[C@H](C)C(N)=O)C1	13.9%[44.1 µM]
COC[C@@H]1CN(S(=O)(=O)Cc2ccccc2)C[C@H]1c1ccncc1	-0.5%
CN(Cc1cccnc1)C1CN(C(=O)C2CCC2)C1	-7.8%
OCC1(CCCc2ccccc2)CCN(Cc2cccn2-c2nccs2)CC1	10µM*
CC1(c2ccccc2)N(Cc2ncccn2)C(=O)OC12CCN(Cc1cccc(O)c1)CC2 (stereo unspecified)	i
Cc1ccc(CCNC(=O)C2CCN(C(=O)c3nnn4c3COC(c3ccc(C)cc3)C4)CC2)cc1 (stereo unspecified)	i
CC(C)c1noc(CCNC(=O)[C@H]2CNC[C@H](C(=O)N3CCOCC3)C2)n1	2.4%
CCOc1ccc(-c2nnc(SCC(=O)NCCc3ccc(OC)c(OC)c3)nc2-c2ccc(OCC)cc2)cc1	-25.8%
Cc1ccc(-c2cccc(C=O)c2)c(C)c1	3.8%[44.1 µM]
CN1CCN(c2cc(=O)c3ccnc(N4CCN(c5ccccn5)CC4)c3o2)CC1	-14.0%[44.1 µM]
CCCn1c(C)cnc1CC1CCN(C(=O)C2CC2)C1 (stereo unspecified)	-11.6%
COc1ccc(C(C)=O)cc1CSc1nc(NCc2ccc(Cl)cc2)c2ccccc2n1	i
COc1cccc(CN2CCc3nc(N4CCN(C)CC4)ncc3C2)c1	-22.3%
CCOC(=O)C1(Cc2ccccc2F)CCCN(C(=O)C(=O)c2ccco2)C1 (stereo unspecified)	-2.3%
O=C(CN1C(=O)C(c2ccccc2)=NC12CCCC2)NC1CCCCC1	61.1%
CC(=O)N1CC[C@H](c2nc3ccc(C(F)(F)F)cc3[nH]2)C1	27.4%[44.1 µM]
O=C(Cn1c(-c2cccs2)cc2cc(F)ccc21)NCCCN1CCN(c2ccccc2F)CC1	8.91µM*
CN(C)c1ccc(-c2noc([C@@H]3CCCN3C3CCOCC3)n2)cn1	i
O=C(NCc1ccnc2[nH]ccc12)c1ccc(C(F)(F)F)cc1	1.0%[44.1 µM]
